Data from PubChem BioAssay (Tox21).
Records with an inconclusive call do not appear. Unmarked numbers belong to inactive results. Activity calls are given as the source filed them. Calls follow the shape of the dose curve; as a rule, active = well fitted activation curve with a large enough effect in the signal ratio in the repeat runs (not every such curve was filed as active); inconclusive = weak or mixed curves; inactive = flat fitted curve, though single readings scatter; the % refers to the signal ratio.
% is scaled to controls: 0 for no effect and ±100 for the full control effect; potency is read from the fitted curve at half-maximal effect.

Assay: qHTS assay to identify small molecule agonists of H2AX (AID 1224845)
Details: CHO-K1 phospho-H2AX Ser139 HTRF, 3 h; series mostly up to 154 µM; activation (H2AX phosphorylation): at the top concentration
Source text: National Center for Advancing Translational Sciences [NCATS]
NIH Chemical Genomics Center [NCGC]
U.S. Environmental Protection Agency [EPA]
National Institutes of Environmental Health Sciences [NIEHS]
National Toxicology Program [NTP]
U.S. Food and Drug Administration [FDA]
HTRF phospho-H2AX (Ser139) assay (Cisbio Bioassays, US) enables the quantitative detection of the histone variant H2AX when phosphorylated on serine 139. When double-stranded DNA breaks, either by ionizing radiation or endogenous physiological processes, H2AX becomes phosphorylated at Ser139. This phospho-Ser139 serves as a sensitive biomarker for the detection of such breaks, localizing the site of DNA repair. So, HTRF phospho-H2AX Ser139 is a pertinent assay to study genome stability, the cell cycle, DNA repair, and it serves as a biomarker for cancer, and to understand aging. Wild type CHO-K1 cells were used to identify the inducers of Phospho-H2AX Ser 139 from the Tox21 10K compound collections.
Tox21 Assay Protocol Summary:
The CHO-K1 cells suspended in culture medium containing 10% FBS were dispensed at 1000 cells/ 3 ul/well in 1536-well white wall/solid bottom plates (Greiner Bio-One North America, NC) using a Multidrop Combi (Thermo Fisher Scientific Inc., Waltham, MA). After the assay plates were incubated at 37C overnight, 23 nl of compounds at 15 concentrations (from 5-48 columns) or positive control (from 1 to 4 columns) were transferred to the assay plates using a Pintool station (Wako, San Diego, CA) into each well resulting in a final DMSO concentration of 0.76%. After 3hr incubation at 37C, 1 uL/well Supplemented Lysis buffer (diluted 100 fold blocking reagent in lysis buffer) (HTRF Phospho-H2A.X (S139) Assay kit from Cisbio US Inc., Bedford, MA) was added using a Flying Reagent Dispenser (FRD) (Aurora Discovery, CA). After 10sec spin at 1000 rpm in a plate centrifuge, the assay plates were incubated at room temperature for 30 min. Then followed by the addition of 1 uL/well detection buffer (containing a mixture of two antibodies, one labeled with cryptate, Anti pH2AX (S139)-K and another labeled with d2, Anti H2AX-d2) using FRD. After incubation at room temperature for 24 hr, the time resolved fluorescence at excitation 320 nm and emissions at 665 nm and 620 nm was measured using an Envision plate reader (PerkinElmer, Waltham, MA).
With `CC1(C)[C@H](C(=O)O)N2C(=O)C[C@H]2S1(=O)=O` the “activation (H2AX phosphorylation)” value was -2.08% [at 70.9 µM].
With `O=C1Cc2cc(Cl)ccc2N1` the “activation (H2AX phosphorylation)” value was -0.595% [at 70.9 µM].
With `O[C@@H]1CO[C@H]2[C@@H]1OC[C@@H]2O` the “activation (H2AX phosphorylation)” value was -2.37% [at 70.9 µM].
With `CC(C)C=O` the “activation (H2AX phosphorylation)” value was 1.43%.
For `Cc1ccc2c(Br)cc(Br)c(O)c2n1`, the Potency was 39.1 µM (active).
With `O=C(Cn1ccnc1[N+](=O)[O-])NCCO` the “activation (H2AX phosphorylation)” value was -1.36% [at 70.9 µM].
For `CC(=O)c1ccc([N+](=O)[O-])cc1`, the “activation (H2AX phosphorylation)” value was 0.637%.
In the case of `Cc1cc(O)c(C)c(C)c1O`, the “activation (H2AX phosphorylation)” value is reported as -0.594% [at 70.9 µM].
For `FC(F)(F)c1ccccc1Cl`, the “activation (H2AX phosphorylation)” value was -1.14%.
With `CC(C)Nc1cccnc1N1CCN(C(=O)c2cc3cc(NS(C)(=O)=O)ccc3[nH]2)CC1` the “activation (H2AX phosphorylation)” value was 6.17% [at 70.9 µM].
For `Nc1nnc(-c2ccc([N+](=O)[O-])o2)o1`, the “activation (H2AX phosphorylation)” value was 2.87%.
In the case of `O=C1NCCN1CCO`, the “activation (H2AX phosphorylation)” value is reported as 0.158%.
In the case of `CC1(CN2CCC(n3c(=O)[nH]c4ccccc43)CC2)OCc2ccccc2-n2cccc21` (stereo not given), the “activation (H2AX phosphorylation)” value is reported as 6.67% [at 70.9 µM].
In the case of `C=COCC(C)C`, the “activation (H2AX phosphorylation)” value is reported as -5.3%.
For `O=C(OC(=O)c1ccccc1)c1ccccc1`, the “activation (H2AX phosphorylation)” value was -1.63%.
In the case of `CN1CC(=O)N2[C@H](c3ccc4c(c3)OCO4)c3[nH]c4ccccc4c3C[C@@H]2C1=O`, the “activation (H2AX phosphorylation)” value is reported as -1.2% [at 70.9 µM].
For `CCCCCCCCCI`, the “activation (H2AX phosphorylation)” value was -0.486%.
For `CCCCC(CC)CN` (stereo not given), the “activation (H2AX phosphorylation)” value was -1.27%.
For `CN1CCCC(n2nc(Cc3ccc(Cl)cc3)c3ccccc3c2=O)CC1` (stereo not given), the “activation (H2AX phosphorylation)” value was -4.9% [at 70.9 µM].
In the case of `C=C/C(C)=C/C/C=C(\C)CCC=C(C)C`, the “activation (H2AX phosphorylation)” value is reported as -0.071%.
For `Nc1ncnc2c1ncn2[C@H]1CC[C@@H](CO)O1`, the “activation (H2AX phosphorylation)” value was 4.64%.
With `CCC(C)COC(C)=O` (stereo not given) the “activation (H2AX phosphorylation)” value was -1.53%.
In the case of `CN1C(C(=O)Nc2ccccn2)=C(O)c2sccc2S1(=O)=O`, the “activation (H2AX phosphorylation)” value is reported as 0.573% [at 70.9 µM].
In the case of `CCCCN1CCCC1C(=O)Nc1c(C)cc(C)cc1C` (stereo not given), the “activation (H2AX phosphorylation)” value is reported as -1.67% [at 70.9 µM].
With `OC1(c2ccccc2)CCNCC1` the “activation (H2AX phosphorylation)” value was -2.24% [at 70.9 µM].
For `CC(CC1c2ccccc2CCc2ccccc21)CN(C)C` (stereo not given), the “activation (H2AX phosphorylation)” value was 2.45% [at 70.9 µM].
With `O=C1c2ccccc2C(=O)C1(O)O` the Potency was 50.8 µM (active).
In the case of `O=c1cc(-c2ccccc2)oc2cc(O)cc(O)c12`, the “activation (H2AX phosphorylation)” value is reported as 3.22%.
With `CN1CCCN=C1COC(=O)C(O)(c1ccccc1)C1CCCCC1` (stereo not given) the “activation (H2AX phosphorylation)” value was -0.883% [at 70.9 µM].
In the case of `O=[N+]([O-])c1cc(C2CCCCC2)c(O)c([N+](=O)[O-])c1`, the “activation (H2AX phosphorylation)” value is reported as 0.277%.
In the case of `O=Cc1c2ccccc2c(Cl)c2ccccc12`, the “activation (H2AX phosphorylation)” value is reported as 4.48% [at 70.9 µM].
For `O=C(Nc1cccc2c(=O)cc(-c3nn[nH]n3)oc12)c1ccc(OCCCCc2ccccc2)cc1`, the “activation (H2AX phosphorylation)” value was -4.6% [at 70.9 µM].
With `NC(=O)c1ccncc1` the “activation (H2AX phosphorylation)” value was -1.69%.
For `CCCCCCCCN`, the “activation (H2AX phosphorylation)” value was -1.62%.
For `CCCCN(CCCC)C(C(N)=O)c1ccc(OC)cc1` (stereo not given), the “activation (H2AX phosphorylation)” value was -2.96% [at 70.9 µM].
With `c1ccc2c(c1)CCc1ccccc1N2` the Potency was “inactive”.
In the case of `CCOC(=O)C1=C(C)NC(C)=C(C(=O)OC)C1c1cccc(Cl)c1Cl` (stereo not given), the “activation (H2AX phosphorylation)” value is reported as -4.11% [at 70.9 µM].
With `COc1ccccc1N1CCN(CC(O)COc2cccc3ccccc23)CC1` (stereo not given) the “activation (H2AX phosphorylation)” value was 4.42% [at 70.9 µM].
In the case of `C(=C\c1ccccc1)/c1ccccc1`, the “activation (H2AX phosphorylation)” value is reported as -0.684%.
In the case of `CC[N+](CC)(CCNC(=O)C(=O)NCC[N+](CC)(CC)Cc1ccccc1Cl)Cc1ccccc1Cl`, the “activation (H2AX phosphorylation)” value is reported as -0.99% [at 70.9 µM].
